From PubChem BioAssay (NCATS)
Several values for one entry are separate records, joined by “and”; a condition that tells them apart may be missing. Identical values can stand only once. Inconclusive results are not listed. Activity calls are given as the source filed them. Unless noted, the call rests on the fitted dose curve; in most records, active means well fitted inhibition curve with a large enough effect; inconclusive means small, poorly fitted or top-dose-only effect; inactive means flat fitted curve, though single readings scatter.

How the values were obtained:
[1] = Drug repurposing screens with cells derived from glioblastoma tumor samples (AID 1345199); conditions: GBM patient neurospheres viability, ATP luminescence, 48 h; further: nearly all actives have a fitted effect of over 40% in size; further: potency means the concentration at half of the fitted maximal effect; on activity, negative = cell killing: on the % scale 0 is the no-effect control and ±100 the full control effect
Method in brief: (§1)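 Primary testing used CD133+ neurospheres from four GBM patients, seven concentrations, 48 h exposure and ATP-based viability; confirmation added three slower-growing patient lines.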

astro = control astrocytes; assay: as above; conditions: viability, ATP luminescence, 48 h; series mostly up to 45.9 µM
Method in brief: as §1

[2] = target: Nuclear receptor subfamily 1 group I member 2 (Rattus norvegicus) (UniProt Q9R1A7); assay: qHTS assay for small molecule activators of the rat pregnane X receptor (rPXR) signaling pathway (AID 651751; call rule not given here; further: 0% is about no effect); conditions: rPXR reporter cells, luciferase (One-Glo), 24 h
[3] = qHTS assay for small molecule activators of the human pregnane X receptor (PXR) signaling pathway (AID 720659; call rule not given here; further: 0% is about no effect); conditions: DPX-2 HepG2 CYP3A4-luciferase, 24 h; series mostly up to 92.3 µM
[4] = at 45.9 µM (top of the series), tumour line B
[5] = at 45.9 µM (top of the series), tumour line D
[6] = at 46.1 µM (top of the series), tumour line C
[7] = at 20 µM (top of the series), tumour line C
[8] = at 21.2 µM (top of the series), tumour line D

Sequence of Nuclear receptor subfamily 1 group I member 2 (Rattus norvegicus) (Q9R1A7 whole entry, looked up): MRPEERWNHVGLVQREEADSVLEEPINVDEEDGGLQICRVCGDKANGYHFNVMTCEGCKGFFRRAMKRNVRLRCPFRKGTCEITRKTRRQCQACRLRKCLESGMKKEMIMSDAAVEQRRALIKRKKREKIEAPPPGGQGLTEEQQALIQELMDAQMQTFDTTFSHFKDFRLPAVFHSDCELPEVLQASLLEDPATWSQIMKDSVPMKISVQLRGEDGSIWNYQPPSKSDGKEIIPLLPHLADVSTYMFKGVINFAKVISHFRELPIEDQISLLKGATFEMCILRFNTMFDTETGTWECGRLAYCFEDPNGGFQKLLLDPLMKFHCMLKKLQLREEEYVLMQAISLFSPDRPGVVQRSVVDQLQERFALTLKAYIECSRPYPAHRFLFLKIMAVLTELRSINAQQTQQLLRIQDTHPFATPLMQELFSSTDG

OC[C@H]1O[C@@H]2O[C@H]3[C@H](O)[C@@H](O)[C@@H](O[C@H]4[C@H](O)[C@@H](O)[C@@H](O[C@H]5[C@H](O)[C@@H](O)[C@@H](O[C@H]6[C@H](O)[C@@H](O)[C@@H](O[C@H]7[C@H](O)[C@@H](O)[C@@H](O[C@H]1[C@H](O)[C@H]2O)O[C@@H]7CO)O[C@@H]6CO)O[C@@H]5CO)O[C@@H]4CO)O[C@@H]3CO
inactive: activity, negative = cell killing [1, 4] -13.8% | activity, negative = cell killing [1, 5] -5.74% | activity, negative = cell killing [1, 6] -2.87% | Potency (astro) | max response [2] 1.3% and 2.85% | outcome [3]

OC[C@H]1O[C@@](CO)(O[C@H]2O[C@H](CO)[C@@H](O)[C@H](O)[C@H]2O)[C@@H](O)[C@@H]1O
inactive: activity, negative = cell killing [1, 4] -5.09% | activity, negative = cell killing [1, 5] -14.4% | activity, negative = cell killing [1, 6] -22.3% | Potency (astro) | max response [2] 1.07% | outcome [3]

CC[C@H]1NC(=O)[C@@H](NC(=O)c2ncccc2O)[C@@H](C)OC(=O)[C@H](c2ccccc2)NC(=O)[C@@H]2CC(=O)CCN2C(=O)[C@H](Cc2ccccc2)N(C)C(=O)[C@@H]2CCCN2C1=O
inactive: activity, negative = cell killing [1, 4] -1.4% | activity, negative = cell killing [1, 5] 17.7% | activity, negative = cell killing [1, 6] -11% | Potency (astro)

O=C(c1cc2ccccc2o1)N1CCN(Cc2ccccc2)CC1
active: Potency ([1]; tumour line A) 11.2 µM
inactive: activity, negative = cell killing [1, 4] -15.4% | Potency (astro)

CC(C)C[C@H](NC(=O)[C@@H](Cc1c[nH]c2ccccc12)NC(=O)[C@H](Cc1ccc(O)cc1)NC(=O)[C@H](CO)NC(=O)[C@H](Cc1c[nH]c2ccccc12)NC(=O)[C@H](Cc1cnc[nH]1)NC(=O)[C@@H]1CCC(=O)N1)C(=O)N[C@@H](CCCN=C(N)N)C(=O)N1CCC[C@@H]1C(=O)NCC(N)=O
inactive: activity, negative = cell killing [1, 4] -6.78% | activity, negative = cell killing [1, 6] -22.9% | Potency (astro)

CC(CCc1ccc(O)cc1)NCC(O)c1ccc(O)cc1 (stereo unspecified)
inactive: activity, negative = cell killing [1, 4] 1.78% | activity, negative = cell killing [1, 5] 4.34% | activity, negative = cell killing [1, 6] 2.7% | Potency (astro)

Oc1cccc(O)c1O
inactive: activity, negative = cell killing [1, 4] -15.1% | activity, negative = cell killing [1, 5] 2.75% | activity, negative = cell killing [1, 6] 15.2% | Potency (astro) | max response [2] -3.92% | outcome [3]

CCOc1ccc(NC(=S)Nc2ccc(OCC)cc2)cc1
inactive: activity, negative = cell killing [1, 4] -13.1% | activity, negative = cell killing [1, 5] -11.1% | activity, negative = cell killing [1, 6] -27.8% | Potency (astro)

O=C(OC[C@H]1O[C@](O)(COC(=O)c2cccnc2)[C@@H](OC(=O)c2cccnc2)[C@@H]1OC(=O)c1cccnc1)c1cccnc1
inactive: activity, negative = cell killing [1, 4] -19% | activity, negative = cell killing [1, 5] -0.117% | activity, negative = cell killing [1, 6] -25.9% | Potency (astro)

C=C1[C@@H]2CC[C@@H](C2)C1(C)C
inactive: activity, negative = cell killing [1, 4] -1.58% | activity, negative = cell killing [1, 5] -22% | Potency (astro)

COC1[C@@H](O[C@@H]2O[C@H](C)[C@@H](O[C@H]3C[C@@](C)(O)[C@H](OC(=O)CC(C)C)[C@H](C)O3)[C@H](N(C)C)[C@H]2O)[C@@H](CC=O)C[C@@H](C)[C@@H](O)/C=C/C=C/C[C@@H](C)OC(=O)C[C@H]1OC(C)=O (stereo partly specified)
inactive: activity, negative = cell killing [1, 7] -1.06% | activity, negative = cell killing ([1]; at 21.2 µM (top of the series), tumour line B) -12.1% | activity, negative = cell killing [1, 8] -12.4% | Potency (astro)

C=C1c2c(Cl)ccc(O)c2C(O)=C2C(=O)[C@]3(O)C(O)=C(C(N)=O)C(=O)[C@@H](N(C)C)[C@@H]3[C@@H](O)[C@H]12
inactive: activity, negative = cell killing [1, 7] 3.1% | activity, negative = cell killing [1, 8] -28.3% | Potency (astro)

ClC(Cl)Cl
inactive: activity, negative = cell killing [1, 4] 0.236% | activity, negative = cell killing [1, 5] -13.8% | activity, negative = cell killing [1, 6] -5.54% | Potency (astro) | max response [2] -6.93% | outcome [3]

OCCOCCOCCO
inactive: activity, negative = cell killing [1, 4] -6.55% | activity, negative = cell killing [1, 5] -3.68% | activity, negative = cell killing [1, 6] 4.43% | Potency (astro) | max response [2] 0.109% and -2.24%

NC(=O)[C@@H]1C[C@]2(NC(=O)NC2=O)c2cc(F)ccc2O1
inactive: activity, negative = cell killing [1, 4] -9.48% | activity, negative = cell killing [1, 5] 3.75% | activity, negative = cell killing [1, 6] -17.3% | Potency (astro)

O=C(NNCS(=O)(=O)O)c1ccncc1
inactive: activity, negative = cell killing [1, 4] -4.21% | activity, negative = cell killing ([1]; at 46 µM (top of the series), tumour line A) -67.1% | Potency (astro)

Cc1cccc(C)c1NC(=O)NC1=CCCN1C
inactive: activity, negative = cell killing [1, 4] -5.38% | activity, negative = cell killing [1, 5] -0.755% | activity, negative = cell killing [1, 6] 0.0506% | Potency (astro)

CO[C@@H]1[C@H](OC(=O)/C=C/C=C/C=C/C=C/C(=O)O)CC[C@]2(CO2)[C@H]1[C@@]1(C)O[C@@H]1CC=C(C)C
inactive: activity, negative = cell killing [1, 4] 2.14% | activity, negative = cell killing [1, 5] -9.21% | activity, negative = cell killing [1, 6] 4.82% | Potency (astro) | max response [2] -5.29% | outcome [3]

Cc1ccc(S(=O)(=O)NC(=O)N[C@@H](C)Cc2ccccc2)cc1
inactive: activity, negative = cell killing [1, 4] -12% | activity, negative = cell killing [1, 5] -19.4% | activity, negative = cell killing [1, 6] -17.1% | Potency (astro)

S=C1SCN(Cc2ccccc2)CN1Cc1ccccc1
inactive: activity, negative = cell killing [1, 5] -15% | activity, negative = cell killing [1, 6] -9.54% | Potency (astro)
active: Potency ([1]; tumour line A) 11.2 µM
